From PubChem BioAssay (NCATS)
Several values for one entry are separate records, joined by “and”; a condition that tells them apart may be missing. Equal entries are not always repeated. Inconclusive results are not listed. Activity calls are given as the source filed them. Unless noted, the call rests on the fitted dose curve.

Experiments:
[1] = target: Cytochrome P450 2C9 (Homo sapiens) (UniProt P11712); assay: qHTS Assay for Inhibitors and Substrates of Cytochrome P450 2C9 (AID 883; active means well fitted curve in the direction sought with a large enough effect; an effect the other way counts as inactive or inconclusive; further: on the % scale 0 is the no-effect control and ±100 the full control effect; nearly all actives have a fitted effect of over 60% in size)
Cytochrome P450 2C9 (Homo sapiens), sequence (P11712 whole entry, looked up): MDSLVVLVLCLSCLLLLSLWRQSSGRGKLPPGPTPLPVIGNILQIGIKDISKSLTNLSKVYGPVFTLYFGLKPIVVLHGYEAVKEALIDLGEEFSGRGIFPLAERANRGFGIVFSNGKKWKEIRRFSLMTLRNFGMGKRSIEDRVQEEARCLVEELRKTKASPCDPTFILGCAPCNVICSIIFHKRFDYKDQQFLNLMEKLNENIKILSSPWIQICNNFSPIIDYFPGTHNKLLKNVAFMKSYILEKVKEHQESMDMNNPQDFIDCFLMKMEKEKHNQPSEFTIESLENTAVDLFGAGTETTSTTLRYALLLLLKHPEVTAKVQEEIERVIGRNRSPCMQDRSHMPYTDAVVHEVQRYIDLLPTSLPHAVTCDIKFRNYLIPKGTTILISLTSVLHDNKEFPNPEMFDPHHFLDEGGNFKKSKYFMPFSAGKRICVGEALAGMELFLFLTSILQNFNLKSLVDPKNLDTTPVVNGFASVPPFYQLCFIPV
In short: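 Inhibition of CYP2C9 is scored as loss of luminescence, with 57uM sulphaphenazole defining 100% inhibition. Substrate Luciferin-H is used at 100uM, equal to its KM; enzyme at 10nM in 25mM KPO4, 60 min at 37C with NADPH regeneration.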

[2] = target: Cytochrome P450 2C19 (Homo sapiens) (UniProt P33261); assay: qHTS Assay for Inhibitors and Substrates of Cytochrome P450 2C19 (AID 899; active means well fitted curve in the direction sought with a large enough effect; an effect the other way counts as inactive or inconclusive; further: on the % scale 0 is the no-effect control and ±100 the full control effect; nearly all actives have a fitted effect of over 60% in size)
Cytochrome P450 2C19 (Homo sapiens), sequence (P33261 whole entry, looked up): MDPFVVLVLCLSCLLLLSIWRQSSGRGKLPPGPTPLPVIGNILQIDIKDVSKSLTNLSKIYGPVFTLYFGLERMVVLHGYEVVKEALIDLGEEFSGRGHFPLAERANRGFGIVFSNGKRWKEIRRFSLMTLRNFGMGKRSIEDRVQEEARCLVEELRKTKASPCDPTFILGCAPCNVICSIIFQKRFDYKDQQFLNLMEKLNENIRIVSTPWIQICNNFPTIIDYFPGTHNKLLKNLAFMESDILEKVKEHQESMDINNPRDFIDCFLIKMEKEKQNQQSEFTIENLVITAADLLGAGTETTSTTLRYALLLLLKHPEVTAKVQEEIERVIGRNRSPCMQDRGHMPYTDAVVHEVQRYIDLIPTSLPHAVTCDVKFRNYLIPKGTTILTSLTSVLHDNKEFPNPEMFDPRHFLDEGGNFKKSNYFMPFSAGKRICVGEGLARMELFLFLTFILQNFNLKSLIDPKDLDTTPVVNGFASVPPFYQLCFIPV
In short: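 5nM enzyme + 10uM Luciferin-H EGE (=KM), 50mM KPO4; cpd pin-transferred, 10 min 37C; NADPH regen, 60 min 37C; stopped w/ luciferin detection reagent, 20 min; luminescence. Normalized to 57uM ketoconazole (AC100).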

[3] = qHTS Assay for Identification of Small Molecule Agonists for Thrombopoietin (TPO) Signaling Pathway (AID 917; active means well fitted curve in the direction sought with a large enough effect; an effect the other way counts as inactive or inconclusive; further: on the % scale 0 is the no-effect control and ±100 the full control effect)
In short: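 Stimulation at the TPO EC50 (26 pM final) was used to detect activators. Ba/F3 mouse cells bearing human TPO receptor and a luciferase reporter under the Glycoprotein IIb promoter were exposed to compounds for 24 hrs at 37 C.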

[4] = target: Muscarinic acetylcholine receptor M1 (Rattus norvegicus) (UniProt P08482); assay: qHTS Assay for Antagonists of Acetylcholine Muscarinic M1 Receptor: Measurement of IP-One Response (AID 944; active means well fitted curve in the direction sought with a large enough effect; an effect the other way counts as inactive or inconclusive; further: nearly all actives have a fitted effect of over 75% in size)
In short: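 Read-out: HTRF competition between d2-IP1 and Eu-cryptate anti-IP1 antibody, emission 620 and 665 nm. Stimulus was carbachol, EC80 (200 nM), for 30 min in M1-CHO cells (rat receptor), after 10 min compound pre-treatment.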

[5] = target: Pyruvate kinase (Leishmania mexicana) (UniProt Q27686); assay: qHTS Validation Assay for Inhibitors of Leishmania Mexicana Pyruvate Kinase (AID 945; active means well fitted curve in the direction sought with a large enough effect; an effect the other way counts as inactive or inconclusive;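 further: 0% = DMSO only neutral control wells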)
In short: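 Purified LmPYK (E451W mutant, 0.2 nM) was incubated 1 h at room temperature with 0.5 mM PEP and 0.1 mM ADP in 50 mM imidazole pH 7.2, 50 mM KCl, 7 mM MgCl2; ATP formed was read by PKLight luminescence, normalized to DMSO wells.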

[6] = target: Pyruvate kinase PKM (Homo sapiens) (UniProt P14618); assay: qHTS Assay for Activators of Human Muscle Pyruvate Kinase (AID 954; active means well fitted curve in the direction sought with a large enough effect, not every such curve was filed as active;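 further: 0% = uninhibited enzyme and -100% = no enzyme or full thiadiazolimine inhibition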)
In short: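 ATP production by PKM2 detected via luciferase luminescence after 1 h room-temperature reaction (0.1 nM enzyme, PEP at Km 0.5 mM, ADP 0.1 mM, pH 7.2 imidazole buffer). Inhibition scaled to no-enzyme control; activation referenced to 0.3 nM enzyme wells.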

[7] = target: Alpha-galactosidase A (Homo sapiens) (UniProt P06280); assay: Counterscreen for Glucocerebrosidase Inhibitors: qHTS Assay for Human alpha-Galactosidase at pH 4.5 (AID 992; active means well fitted curve in the direction sought with a large enough effect; an effect the other way counts as inactive or inconclusive; further: 0% is about no effect)
Alpha-galactosidase A (Homo sapiens), sequence (P06280 whole entry, looked up): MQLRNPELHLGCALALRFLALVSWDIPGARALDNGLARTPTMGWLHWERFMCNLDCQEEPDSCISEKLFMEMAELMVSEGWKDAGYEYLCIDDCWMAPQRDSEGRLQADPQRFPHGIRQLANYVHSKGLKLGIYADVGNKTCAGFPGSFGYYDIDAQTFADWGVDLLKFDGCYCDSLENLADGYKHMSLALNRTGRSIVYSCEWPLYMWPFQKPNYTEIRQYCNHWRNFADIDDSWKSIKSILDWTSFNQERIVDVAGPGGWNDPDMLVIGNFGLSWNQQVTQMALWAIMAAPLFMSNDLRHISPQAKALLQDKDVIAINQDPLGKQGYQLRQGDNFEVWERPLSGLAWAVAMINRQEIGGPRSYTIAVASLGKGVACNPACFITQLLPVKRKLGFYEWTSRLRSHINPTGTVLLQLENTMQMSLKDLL
In short: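 Fluorogenic 1536-well qHTS at pH 4.5 (citrate, Tween-20): 2 nM enzyme, 80 uM 4-MU-alpha-galactoside, 20 min room temperature, NaOH/glycine stop. Titration 0.7 nM to 77 uM, data normalized to no-enzyme and full-activity controls, Hill-fitted AC50.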

[8] = target: alpha-glucosidase (Oryza sativa, rice) (UniProt Q653V4); assay: Counterscreen for Glucocerebrosidase Inhibitors: qHTS Assay for Rice alpha-Glucosidase at pH 5.0 (AID 997; active means well fitted curve in the direction sought with a large enough effect; an effect the other way counts as inactive or inconclusive;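 further: 0% = full activity with enzyme and -100% = basal without enzyme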)
In short: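 Endpoint fluorogenic assay at pH 5.0: compounds (0.7 nM to 77 uM) titrated against 4 nM rice enzyme and 400 uM 4-MU-alpha-glucoside for 20 min at room temperature; NaOH/glycine stop, read ex 365/em 440 nm, Hill-fitted AC50.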

[9] = target: Estrogen receptor (Homo sapiens) (UniProt P03372); assay: qHTS assay for small molecule antagonists of estrogen receptor alpha signaling (AID 588513; active means well fitted curve in the direction sought with a large enough effect in the signal ratio, with a control signal flat, not every such curve was filed as active; the % refers to the signal ratio; further: on the % scale 0 is the no-effect control and ±100 the full control effect)
Estrogen receptor (Homo sapiens), sequence (P03372 whole entry, looked up): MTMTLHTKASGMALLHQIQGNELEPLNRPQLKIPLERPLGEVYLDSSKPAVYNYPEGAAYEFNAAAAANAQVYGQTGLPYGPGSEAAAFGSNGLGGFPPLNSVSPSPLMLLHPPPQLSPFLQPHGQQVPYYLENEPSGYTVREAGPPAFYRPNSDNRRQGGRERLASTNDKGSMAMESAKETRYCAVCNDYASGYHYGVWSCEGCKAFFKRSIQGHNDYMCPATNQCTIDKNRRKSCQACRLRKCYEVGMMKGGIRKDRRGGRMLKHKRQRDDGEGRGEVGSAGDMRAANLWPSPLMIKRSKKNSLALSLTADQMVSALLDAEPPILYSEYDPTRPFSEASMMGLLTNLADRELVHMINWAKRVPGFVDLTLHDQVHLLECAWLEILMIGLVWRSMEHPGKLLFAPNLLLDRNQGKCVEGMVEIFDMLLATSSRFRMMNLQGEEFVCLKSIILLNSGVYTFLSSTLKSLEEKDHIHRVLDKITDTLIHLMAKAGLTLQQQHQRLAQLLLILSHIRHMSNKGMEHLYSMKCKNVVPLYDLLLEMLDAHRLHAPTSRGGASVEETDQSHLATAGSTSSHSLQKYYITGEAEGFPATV
In short: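 ER-alpha-UAS-bla GripTite HEK 293 cells in 2% charcoal/dextran-treated FBS medium; compounds titrated (1:2, duplicate), then stimulated with 0.5 nM 17-beta-estradiol for 18 h at 37C. CCF4 beta-lactamase fluorescence; Hill-fit IC50 and efficacy.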

[10] = target: Estrogen receptor (Homo sapiens) (UniProt P03372); assay: qHTS assay for small molecule agonists of estrogen receptor alpha signaling (AID 588514);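 further: 0% = vehicle only and 100% = reference agonist; nearly all actives have a fitted effect of over 70% in size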
In short: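 Read-out: CCF4 fluorescence from a beta-lactamase reporter in ER-alpha-UAS-bla HEK 293 cells after 18 hrs of compound exposure at 37 C. Normalized to 20 nM 17-beta-estradiol (100%) and DMSO (0%).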

[11] = target: Bile acid receptor (Homo sapiens) (UniProt Q96RI1); assay: qHTS assay for small molecule antagonists of farnesoid X receptor signaling (AID 588526); further: on the % scale 0 is the no-effect control and ±100 the full control effect
Bile acid receptor (Homo sapiens), sequence (Q96RI1 whole entry, looked up): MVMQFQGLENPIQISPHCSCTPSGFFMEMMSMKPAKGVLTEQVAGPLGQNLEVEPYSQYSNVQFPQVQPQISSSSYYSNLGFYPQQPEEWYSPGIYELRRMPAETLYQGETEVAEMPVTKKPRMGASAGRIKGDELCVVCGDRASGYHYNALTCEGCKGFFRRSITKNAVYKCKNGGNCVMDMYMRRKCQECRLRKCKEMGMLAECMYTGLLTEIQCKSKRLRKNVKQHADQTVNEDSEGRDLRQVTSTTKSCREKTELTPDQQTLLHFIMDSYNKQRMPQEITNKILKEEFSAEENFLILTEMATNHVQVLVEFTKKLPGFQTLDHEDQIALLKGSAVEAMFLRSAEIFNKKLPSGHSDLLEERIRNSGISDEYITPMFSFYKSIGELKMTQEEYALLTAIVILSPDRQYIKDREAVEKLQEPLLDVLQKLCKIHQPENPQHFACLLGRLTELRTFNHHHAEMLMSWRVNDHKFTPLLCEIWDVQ
In short: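 Beta-lactamase reporter antagonist mode: HEK293T FXR-UAS-bla cells, titrated compound, CDCA stimulation, 16 h 37 C, CCF4 dye 2 h RT. Data normalized to CDCA 50 uM and DMSO; Hill-fit IC50.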

[12] = target: Bile acid receptor (Homo sapiens) (UniProt Q96RI1); assay: qHTS assay for small molecule agonists of farnesoid X receptor signaling (AID 588527); settings: HEK293T FXR-UAS-bla, beta-lactamase ratio, 16 h; hits give high values;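 further: series mostly up to about 77 µM; 0% = vehicle basal and 100% = reference agonist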
In short: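 Agonist-mode beta-lactamase reporter in GeneBLAzer FXR-UAS-bla HEK293T cells, titration up to 92 uM, 16 h exposure at 37 C, CCF4 fluorescence. Response scaled to DMSO (0%) and 100 uM chenodeoxycholic acid (100%), then Hill-fitted for EC50 and efficacy.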

[13] = target: Peroxisome proliferator-activated receptor delta (Homo sapiens) (UniProt Q03181); assay: qHTS assay for small molecule antagonists of peroxisome proliferator-activated receptor delta signaling (AID 588535; active means well fitted inhibition curve with a large enough effect in the signal ratio, with a control signal flat, not every such curve was filed as active; the % refers to the signal ratio)
Peroxisome proliferator-activated receptor delta (Homo sapiens), sequence (Q03181 whole entry, looked up): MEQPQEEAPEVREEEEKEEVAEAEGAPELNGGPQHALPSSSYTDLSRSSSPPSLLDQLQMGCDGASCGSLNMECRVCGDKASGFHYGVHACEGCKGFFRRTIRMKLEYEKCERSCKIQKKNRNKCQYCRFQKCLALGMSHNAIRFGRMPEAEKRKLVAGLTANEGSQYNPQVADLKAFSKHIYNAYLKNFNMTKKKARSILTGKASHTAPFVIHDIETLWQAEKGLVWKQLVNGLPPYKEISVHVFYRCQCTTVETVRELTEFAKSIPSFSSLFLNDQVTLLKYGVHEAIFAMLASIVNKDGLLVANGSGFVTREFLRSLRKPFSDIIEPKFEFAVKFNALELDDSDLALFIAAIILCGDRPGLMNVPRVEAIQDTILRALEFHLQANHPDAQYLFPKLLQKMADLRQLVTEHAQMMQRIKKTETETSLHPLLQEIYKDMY
In short: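 Antagonist-mode qHTS using GeneBLAzer PPAR-delta-UAS-bla HEK293T cells; compound exposure 18 hrs at 37 C over a titration. Ratiometric CCF4 fluorescence at 460/530 nm; concentration-response points fitted to the Hill equation.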

[14] = target: Peroxisome proliferator-activated receptor gamma (Homo sapiens) (UniProt P37231); assay: qHTS assay for small molecule agonists of peroxisome proliferator-activated receptor gamma signaling (AID 588536; active means well fitted curve in the direction sought with a large enough effect in the signal ratio, with a control signal flat, not every such curve was filed as active; the % refers to the signal ratio;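 further: 0% = DMSO basal wells and 100% = rosiglitazone at 2 µM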)
Peroxisome proliferator-activated receptor gamma (Homo sapiens), sequence (P37231 whole entry, looked up): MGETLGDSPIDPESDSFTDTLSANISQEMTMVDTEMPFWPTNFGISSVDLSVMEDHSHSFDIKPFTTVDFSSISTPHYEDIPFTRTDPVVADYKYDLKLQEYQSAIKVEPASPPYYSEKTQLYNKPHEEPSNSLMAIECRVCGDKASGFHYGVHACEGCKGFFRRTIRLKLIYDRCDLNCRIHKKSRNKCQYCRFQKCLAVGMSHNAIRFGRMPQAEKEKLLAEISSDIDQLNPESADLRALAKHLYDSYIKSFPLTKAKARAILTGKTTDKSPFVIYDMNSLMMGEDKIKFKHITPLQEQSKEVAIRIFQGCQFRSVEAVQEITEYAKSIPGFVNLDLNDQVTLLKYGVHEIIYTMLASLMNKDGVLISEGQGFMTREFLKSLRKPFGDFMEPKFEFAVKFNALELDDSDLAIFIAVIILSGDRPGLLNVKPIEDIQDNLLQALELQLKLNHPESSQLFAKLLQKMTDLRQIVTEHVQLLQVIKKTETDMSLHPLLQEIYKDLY
In short: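 This is an agonist-mode beta-lactamase reporter assay in HEK293 PPAR-gamma-UAS-bla cells with 1% charcoal/dextran FBS. Compound titrations ran 16 h at 37 C before CCF4 detection. EC50 and efficacy are Hill fits scaled to 2 uM rosiglitazone (100%) and DMSO basal.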

[15] = target: Glucocorticoid receptor (Homo sapiens) (UniProt P04150); assay: qHTS assay for small molecule antagonists of glucocorticoid receptor signaling (AID 588533; active means well fitted inhibition curve with a large enough effect in the signal ratio, with a control signal flat, not every such curve was filed as active; the % refers to the signal ratio;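 further: cells stimulated with 2 nM dexamethasone as agonist; on the % scale 0 is the no-effect control and ±100 the full control effect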)
Glucocorticoid receptor (Homo sapiens), sequence (P04150 whole entry, looked up): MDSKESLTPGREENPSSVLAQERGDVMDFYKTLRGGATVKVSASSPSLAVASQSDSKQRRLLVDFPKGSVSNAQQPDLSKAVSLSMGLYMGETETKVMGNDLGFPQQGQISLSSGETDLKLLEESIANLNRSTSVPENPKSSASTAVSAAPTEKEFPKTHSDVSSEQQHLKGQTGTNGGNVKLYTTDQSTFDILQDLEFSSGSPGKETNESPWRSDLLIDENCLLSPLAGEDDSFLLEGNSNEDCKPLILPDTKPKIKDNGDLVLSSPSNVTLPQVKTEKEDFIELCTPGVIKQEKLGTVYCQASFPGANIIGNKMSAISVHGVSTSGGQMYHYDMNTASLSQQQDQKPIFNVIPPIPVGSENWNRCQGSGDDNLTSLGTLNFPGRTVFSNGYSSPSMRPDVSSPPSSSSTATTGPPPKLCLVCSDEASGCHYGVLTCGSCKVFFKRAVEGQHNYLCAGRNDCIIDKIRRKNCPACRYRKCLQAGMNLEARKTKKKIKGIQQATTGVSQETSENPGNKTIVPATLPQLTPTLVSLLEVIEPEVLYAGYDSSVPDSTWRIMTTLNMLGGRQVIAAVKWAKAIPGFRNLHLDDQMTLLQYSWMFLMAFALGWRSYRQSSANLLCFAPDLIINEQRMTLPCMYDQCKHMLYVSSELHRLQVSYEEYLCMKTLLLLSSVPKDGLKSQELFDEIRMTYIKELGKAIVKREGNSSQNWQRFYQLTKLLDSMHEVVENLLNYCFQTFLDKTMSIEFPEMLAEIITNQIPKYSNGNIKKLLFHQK
In short: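 Antagonist-mode qHTS: compound titrations added to GRE-bla HeLa cells, then dexamethasone 2 nM final; 18 h, 37 C. CCF4 FRET fluorescence normalized to dexamethasone and DMSO; IC50 from Hill fit.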

[16] = target: Peroxisome proliferator-activated receptor gamma (Homo sapiens) (UniProt P37231); assay: qHTS assay for small molecule antagonists of peroxisome proliferator-activated receptor gamma signaling (AID 588537; active means well fitted inhibition curve with a large enough effect in the signal ratio, with a control signal flat, not every such curve was filed as active; the % refers to the signal ratio;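 further: reporter cells co-stimulated with 50 nM rosiglitazone agonist during compound treatment; % of control where 0% means no effect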)
In short: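 Cell-based beta-lactamase assay; GW9662 served as the antagonist control. Stimulation used rosiglitazone, final 50 nM, 16 h, 37 C.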

[17] = qHTS assay to identify small molecules that stimulate interleukin-8 (IL-8) secretion (AID 651758; active means well fitted activation curve with a large enough effect in the signal ratio; the % refers to the signal ratio; further: 0% is about no effect)
In short: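 Secreted IL-8 measured homogeneously by TR-FRET (two labelled anti-IL-8 antibodies, 1-3 h at room temperature) after a 16 h, 37 C compound treatment of THP-1 cells at 2000 cells/well.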

[18] = target: Cytochrome P450 3A4 (Homo sapiens) (UniProt P08684); assay: qHTS Assay for Activators of Cytochrome P450 3A4 (AID 885; active means well fitted curve in the direction sought with a large enough effect; an effect the other way counts as inactive or inconclusive; further: nearly all actives have a fitted effect of over 65% in size)
Cytochrome P450 3A4 (Homo sapiens), sequence (P08684 whole entry, looked up): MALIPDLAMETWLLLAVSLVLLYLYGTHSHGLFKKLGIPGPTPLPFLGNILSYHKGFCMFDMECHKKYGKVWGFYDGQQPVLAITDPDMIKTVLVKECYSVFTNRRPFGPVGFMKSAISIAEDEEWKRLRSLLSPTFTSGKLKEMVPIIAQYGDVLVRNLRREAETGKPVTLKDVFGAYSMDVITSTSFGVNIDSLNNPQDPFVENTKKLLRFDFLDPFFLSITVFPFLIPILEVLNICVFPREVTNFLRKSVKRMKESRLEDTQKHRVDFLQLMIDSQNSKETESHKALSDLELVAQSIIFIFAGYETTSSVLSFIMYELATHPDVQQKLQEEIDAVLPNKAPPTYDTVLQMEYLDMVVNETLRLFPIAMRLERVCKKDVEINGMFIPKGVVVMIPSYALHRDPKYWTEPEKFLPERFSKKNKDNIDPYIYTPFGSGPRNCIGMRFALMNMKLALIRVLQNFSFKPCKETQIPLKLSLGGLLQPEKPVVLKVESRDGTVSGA
In short: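 Luminescent readout of luciferin formed from 25 uM Luciferin-PPXE (KM level) by 20 nM CYP3A4 in 200 mM KPO4, with 60 min NADPH-driven reaction at room temperature after 10 min compound exposure. Ketoconazole (57 uM) defined 100% inhibition.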

N[C@H](Cn1oc(=O)[nH]c1=O)C(=O)O
inactive: Potency [1] | Potency [2]

Nc1ncnc2c1ncn2[C@@H]1O[C@@H](COP(=O)(O)CP(=O)(O)OP(=O)(O)O)[C@H](O)[C@@H]1O
inactive: outcome [3] | Potency [4] | outcome [5] | outcome [6] | outcome [7] | outcome [8]

Nc1cccc(Cl)c1
inactive: Potency [9] | Potency [10] | outcome [11] | activation [12] -2.3% | outcome [13] | outcome [14]

C[N+](=O)[O-]
inactive: Potency [9] | outcome [15] | outcome [14] | Potency [16]

c1ccc(NNc2ccccc2)cc1
inactive: outcome [11] | activation [12] 1.06% and 0.0431% | outcome [13] | Potency [17]

c1ccc(Nc2ccc(Nc3ccccc3)cc2)cc1
inactive: activation [12] -1.54% | outcome [13]

C=C(C)CCl
inactive: Potency [9] | Potency [10] | outcome [11] | activation [12] -1.8% | outcome [15] | outcome [14]

ClCCOCCCl
inactive: outcome [11] | activation [12] -1.24% | outcome [13]

O=S(=O)(Cl)c1ccccc1
inactive: outcome [11] | activation [12] 1.82% | outcome [14] | Potency [16]

N#CC(Cl)(Cl)Cl
inactive: Potency [9] | outcome [11] | activation [12] -1.65% | outcome [15] | outcome [14]

C=CCOCC1CO1 (centres undefined)
inactive: Potency [9] | Potency [10] | outcome [11] | activation [12] -2.32%

ClP(Cl)(Cl)(Cl)Cl
inactive: Potency [9] | outcome [11] | activation [12] -2.17% | outcome [15]

CC12CC1(C)C(=O)N(c1cc(Cl)cc(Cl)c1)C2=O (centres undefined)
inactive: outcome [15] | outcome [13] | outcome [14] | Potency [16]

CCN(CC)CCO
inactive: outcome [15] | outcome [13] | outcome [14] | Potency [16]

CN1CSC(=S)N(C)C1
inactive: Potency [9] | Potency [10] | activation [12] 0.811% and -0.41% | outcome [15] | outcome [14] | Potency [16]

CC1CC(=O)O1 (centres undefined)
inactive: outcome [11] | activation [12] -1.6% | outcome [14] | Potency [16]

CCN(CC)N=O
inactive: activation [12] -2.25% | Potency [16]

CN(C)N=O
inactive: outcome [11] | activation [12] -0.99% | outcome [15] | outcome [14]

N#CCCC#N
inactive: Potency [9] | activation [12] -0.443% | outcome [14]

CN(C)c1ccccc1
inactive: outcome [11] | activation [12] -2.07% | outcome [15]

CCOP(=O)(OCC)OCC
inactive: outcome [15] | outcome [13] | Potency [16]

CCOS(C)(=O)=O
inactive: outcome [11] | activation [12] 1.7% | outcome [13]

O=[N+]([O-])c1cc(Cl)c(Cl)cc1Cl
inactive: Potency [9] | outcome [15] | outcome [14] | Potency [16] | Potency [17]

CCC[N+](=O)[O-]
inactive: outcome [11] | activation [12] 2.98% | outcome [13] | outcome [14] | Potency [16]

O=[N+]([O-])c1ccccc1CCl
inactive: Potency [9] | outcome [11] | activation [12] -1.64% | outcome [14] | Potency [16]

[O-][Cl+]O
inactive: Potency [9] | Potency [10]

N#CCCCCC#N
inactive: outcome [11] | activation [12] -2.39% | outcome [15] | outcome [14] | Potency [17]

O=P(OCCCl)(OCCCl)OCCCl
inactive: outcome [11] | activation [12] -0.898% | outcome [15] | outcome [13] | Potency [17]

CN(C)C(=O)Nc1cccc(C(F)(F)F)c1
inactive: outcome [13] | outcome [14] | Potency [16] | Potency [17]

C=C(Cl)CSC(=S)N(CC)CC
inactive: Potency [18] | outcome [11] | activation [12] 1.19% | outcome [14] | Potency [16]

Cc1ccc2c(C)cccc2c1
inactive: Potency [9] | Potency [10] | outcome [15] | outcome [14] | Potency [16] | Potency [17]

Oc1cccc(Cl)c1Cl
inactive: Potency [9] | Potency [10] | outcome [15] | Potency [16]

N#CCBr
inactive: Potency [9] | Potency [10] | outcome [11] | activation [12] -0.961%

C=CC(=O)OCC(CC)CCCC (centres undefined)
inactive: outcome [14] | Potency [16]

COc1ccc(C=O)cc1
inactive: Potency [9] | Potency [10] | outcome [15] | outcome [13] | outcome [14] | Potency [17]

COc1cc(-c2ccc(N)c(OC)c2)ccc1N
inactive: Potency [18] | outcome [13] | outcome [14] | Potency [16]

Cc1cccc(N)c1C
inactive: Potency [9] | outcome [11] | activation [12] -3.96% | outcome [14]

O=[N+]([O-])c1ccc2c3c(cccc13)CC2
inactive: Potency [18] | Potency [9] | outcome [11] | activation [12] -0.314% and -0.559% | outcome [13] | outcome [14] | Potency [16] | Potency [17]

O=[N+]([O-])c1ccc(O)c([N+](=O)[O-])c1
inactive: Potency [9] | outcome [14] | Potency [16] | Potency [17]
